Several values for one entry are separate records, joined by “and”; a condition that tells them apart may be missing. Identical values can stand only once. Counter-ions that a name gives are not always drawn.
Tests used:
Experiment in all cases: cell viability relative to vehicle control; higher = less cytotoxic
Conditions in all cases: 10 µM
K562 = system: K562
Summary of the method: (§1)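 Four leukaemia lines, as CRISPR-edited mutant clones and isogenic wild-type clones, were tested against Selleck bioactive, kinase and epigenetic probe libraries after removal of identity-inconsistent compounds. Cells were exposed to a single 10 µM dose for 48 h, and CellTiter-Glo luminescence was then read. Viability was calculated relative to the on-plate vehicle control.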

MARIMO = system: MARIMO
Summary of the method: as §1

MOLM14 = system: MOLM14
Summary of the method: as §1

OCI-AML2 = system: OCI-AML2
Summary of the method: as §1

| SMILES | cell viability (K562; SRSF2 genotype: SRSF2 P95H/wt) | cell viability (K562; SRSF2 genotype: SRSF2 wt/wt) [%] | cell viability (MARIMO; SRSF2 genotype: SRSF2 P95H/wt) [%] | cell viability (MARIMO; SRSF2 genotype: SRSF2 wt/wt) [%] | cell viability (MOLM14; SRSF2 genotype: SRSF2 P95H/wt) [%] | cell viability (MOLM14; SRSF2 genotype: SRSF2 wt/wt) [%] | cell viability (OCI-AML2; SRSF2 genotype: P95H/wt) [%] | cell viability (OCI-AML2; SRSF2 genotype: wt/wt) [%] |
| --- | --- | --- | --- | --- | --- | --- | --- | --- |
| C=CC(=O)N1CCC[C@@H](n2nc(-c3ccc(Oc4ccccc4)cc3)c(C(N)=O)c2N)C1 [Btk inhibitor 2] | 81.6% and 89.2% | 84.8 | 79.8 | 90.2 | 25.4 | 25.4 | 48.2 | 52.1 |
| CCn1cc(C(=O)O)c(=O)c2cc(F)c(N3CCN(C)CC3)cc21 [Pefloxacin mesylate] | 97.5% and 101% | 96.6 | 105 | 100 | 100 | 103 | 109 | 115 |
| CC1OC(OC2C(OC3CCC4(C)C(CCC5(C)C4CC=C4C6CC(C)(C)CCC6(C(=O)OC6OC(COC7OC(CO)C(O)C(O)C7O)C(O)C(O)C6O)CCC45C)C3(C)CO)OCC(O)C2O)C(O)C(OC2OC(CO)C(O)C(O)C2O)C1O (stereo not given) [Macranthoidin A] | 99.3% and 97.9% | 100 | 100 | 102 | 102 | 96.6 | 98 | 105 |
| C=C[C@@]1(C)CC(=O)[C@]2(O)[C@@]3(C)[C@@H](O)CCC(C)(C)[C@@H]3[C@H](O)[C@H](OC(C)=O)[C@@]2(C)O1 [Forskolin] | 96.8% and 104% | 94 | 99 | 88.6 | 92.6 | 101 | 105 | 96.1 |
| O=[N+]([O-])c1ccc2c(c1)S(=O)(=O)C=C2 [Stattic] | 8.02% and 0.43% | 0.74 | 0.14 | 0.16 | 0.12 | 0.25 | 0.06 | 0.06 |
| CC(C)n1c(=O)n(C)c2cnc3cc(F)c(-c4ccc(OCCCN5CCCCC5)nc4)cc3c21 | 71.3% and 72.9% | 75.9 | 60 | 61 | 30.9 | 32 | 32.7 | 37 |
| CN1[C@@H]2CC[C@H]1C[C@@H](OC(=O)c1c[nH]c3ccccc13)C2 [Tropisetron] | 92.1% and 89.1% | 97.1 | 87.4 | 89 | 105 | 104 | 91.8 | 98.3 |
| Cc1cc2c(C(=O)NCC(C)c3ccccc3)c(O)c(O)cc2c(O)c1-c1c(C)cc2c(C(=O)NCC(C)c3ccccc3)c(O)c(O)cc2c1O (stereo not given) [Sabutoclax] | 1.68% and 1.16% | 2.42 | 12.7 | 13.8 | 22.8 | 13.7 | 22.6 | 36 |
| CNC(=O)c1ccc2cc([C@@]3(O)CCn4cncc43)ccc2c1 [TAK-700 (Orteronel)] | 107% and 98.8% | 97.3 | 93.2 | 105 | 101 | 100 | 95.6 | 104 |
| COc1ccc(S(=O)(=O)NCc2ccc(C(=O)NCCc3ccc(Cl)cn3)cc2)cc1 | 83.3% and 86.3% | 81.6 | 84.3 | 105 | 83.4 | 90.9 | 92.7 | 104 |

From the supplement of paper PMC10981050
